Assay results from PubChem BioAssay (EPA / NIEHS).
Values joined by “and” are separate entries in the source; they are usually repeats but may differ in a detail not shown here. Equal entries are not always repeated. Records with an inconclusive call do not appear. Some compounds were tested as several samples or in several runs, with calls that do not always agree. Active and inactive are the calls of the source. How the source made its calls, unless noted: active means hit-call score of the fitted dose curve at least 0.9, where 1 is the maximum; inactive means score below 0.9.

What was measured:
[1] = biological target: Retinoic acid receptor RXR-alpha (Homo sapiens) (UniProt P19793); assay: ATG_RXRa_TRANS: Attagene TRANS-FACTORIAL HepG2 Assay for human Retinoid X Receptor alpha (RXRa) (AID 2283012; active means hit-call score of the fitted dose curve at least 0.9, where 1 is the maximum)
Method in brief: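 Read-out: fluorescent reporter-transcript fragments quantified by capillary electrophoresis after RT-PCR. Transiently transfected HepG2 cells carrying GAL4-UAS reporters and NR-GAL4 chimeras were exposed to chemical for 24 h; activity scored as increase over DMSO.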

[2] = biological target: human Retinoid X Receptor beta (RXRb), RXRB (gene 6257) (UniProt P28702); assay: ATG_RXRb_TRANS: Attagene TRANS-FACTORIAL HepG2 Assay for human Retinoid X Receptor beta (RXRb) (AID 2283013; active means hit-call score of the fitted dose curve at least 0.9, where 1 is the maximum)
Method in brief: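 Read-out: reporter mRNA induction via RT-PCR plus capillary electrophoresis fluorescence, analysed as signal increase relative to DMSO. Cells were human HepG2, transiently transfected with GAL4-UAS reporter constructs and chimeric receptor-Gal4 fusions, dosed for 24 h.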

[3] = biological target: human Thyroid Receptor alpha (THRa1), THRA (gene 7067) (UniProt P10827); assay: ATG_THRa1_TRANS: Attagene TRANS-FACTORIAL HepG2 Assay for human Thyroid Receptor alpha (THRa1) (AID 2283014; active means hit-call score of the fitted dose curve at least 0.9, where 1 is the maximum)
Method in brief: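 Measured here is mRNA from a GAL4-UAS reporter in transfected HepG2 cells carrying a Gal4-fused receptor, 24 h post-dose. DMSO served as negative control and baseline.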

[4] = read-out: E-selectin (Homo sapiens) (UniProt P16581); assay: BSK_3C_Eselectin: BioMAP Diversity Plus: 3C Assay for Eselectin Biomarker Activity (AID 2283015); settings: primary human endothelial cells (HUVEC); actives raise or lower the signal
Method in brief: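 Endpoint derived by bidirectional fitting against DMSO vehicle; signal is ELISA-detected E-selectin from primary HUVEC at 24 h post-dosing, with parallel SRB staining (0.1% SRB, 560 nm) flagging cytotoxicity.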

[5] = read-out: Interleukin-1 alpha (IL1a), IL1A (gene 3552); assay: BSK_BE3C_IL1a: BioMAP Diversity Plus: BE3C Assay for Interleukin-1 alpha (IL1a) Biomarker Activity (AID 2283016); settings: primary human bronchial epithelial cells; actives raise or lower the signal
Method in brief: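 ELISA read-out of IL-1a from human lung bronchial epithelial primary cells, 24 h post-dose. Gain or loss of signal fitted relative to DMSO negative control.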

[6] = read-out: Monocyte Chemoattractant Protein-1 (MCP1), CCL2 (gene 6347); assay: BSK_3C_MCP1: BioMAP Diversity Plus: 3C Assay for Monocyte Chemoattractant Protein-1 (MCP1) Biomarker Activity (AID 2283017); settings: primary human endothelial cells (HUVEC); actives raise or lower the signal
Method in brief: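 Using human vascular primary endothelium, researchers measured MCP-1 by ELISA 24 h after treatment, with DMSO serving as negative control for bidirectional fitting.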

[7] = read-out: Monocyte Chemoattractant Protein-1 (MCP1), CCL2 (gene 6347); assay: BSK_4H_MCP1: BioMAP Diversity Plus: 4H Assay for Monocyte Chemoattractant Protein-1 (MCP1) Biomarker Activity (AID 2283018); settings: primary human endothelial cells (HUVEC); actives raise or lower the signal
Method in brief: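 HUVEC primary cells, 24 h post-dose, MCP-1 by ELISA. Gain or loss of signal fitted bidirectionally vs DMSO baseline. Cytotoxicity: SRB stain (0.1% after 10% TCA fixation), read 560 nm, parallel cultures.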

[8] = read-out: Human Leukocyte Antigen - DR isotype (HLADR), HLA-DRA (gene 3122); assay: BSK_3C_HLADR: BioMAP Diversity Plus: 3C Assay for Human Leukocyte Antigen - DR isotype (HLADR) Biomarker Activity (AID 2283019); settings: primary human endothelial cells (HUVEC); actives raise or lower the signal
Method in brief: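 Compound added to primary HUVEC cultures, 24 h incubation, then HLA-DR determined by ELISA; endpoint derived by bidirectional fitting relative to DMSO negative control.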

[9] = read-out: Interleukin-8 (IL8), CXCL8 (gene 3576); assay: BSK_3C_IL8: BioMAP Diversity Plus: 3C Assay for Interleukin-8 (IL8) Biomarker Activity (AID 2283020); settings: primary human endothelial cells (HUVEC); actives raise or lower the signal
Method in brief: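 HUVEC, 3C stimulation; 24 h compound exposure; IL-8 read by ELISA; gain or loss of signal fitted relative to DMSO control.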

[10] = read-out: Monokine induced gamma interferon (MIG), CXCL9 (gene 4283); assay: BSK_3C_MIG: BioMAP Diversity Plus: 3C Assay for Monokine induced gamma interferon (MIG) Biomarker Activity (AID 2283021); settings: primary human endothelial cells (HUVEC); actives raise or lower the signal;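 on AC50: MIG protein level measured by immunoassay in the treated endothelial cultures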
Method in brief: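 HUVEC, 3C system; 24 h chemical exposure; MIG by ELISA; bidirectional fit vs DMSO baseline.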

[11] = biological target: human Vitamin D Receptor (VDR), VDR (gene 7421) (UniProt P11473); assay: ATG_VDR_TRANS: Attagene TRANS-FACTORIAL HepG2 Assay for human Vitamin D Receptor (VDR) (AID 2283022; active means hit-call score of the fitted dose curve at least 0.9, where 1 is the maximum)
Method in brief: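 Multiplexed TRANS reporter in HepG2; 24 h treatment; reporter mRNA by RT-PCR plus capillary electrophoresis; upregulation scored relative to DMSO.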

[12] = BSK_3C_SRB: Viability Assessment in the BioMAP Diversity Plus: 3C Assay (AID 2283023); settings: primary human endothelial cells (HUVEC);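 further: cells read 24 h after compound dosing; fitted both ways against DMSO so a hit may be signal rise or drop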
Method in brief: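 Overt cytotoxicity is gauged in parallel confluent HUVEC cultures by SRB total-protein staining at the time of biomarker measurement, 24 h after dosing. Gain or loss of signal is fitted versus DMSO.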

[13] = read-out: Matrix Metallopeptidase 1 (MMP1), MMP1 (gene 4312); assay: BSK_BE3C_MMP1: BioMAP Diversity Plus: BE3C Assay for Matrix Metallopeptidase 1 (MMP1) Biomarker Activity (AID 2283024); settings: primary human bronchial epithelial cells; actives raise or lower the signal
Method in brief: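 ELISA read-out of MMP1 in human lung bronchial epithelial primary cultures, 24 h post-dose; bidirectional curve fit vs DMSO baseline, gain or loss of signal scored.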

[14] = read-out: Pselectin, SELP (gene 6403); assay: BSK_4H_Pselectin: BioMAP Diversity Plus: 4H Assay for Pselectin Biomarker Activity (AID 2283026); settings: primary human endothelial cells (HUVEC); actives raise or lower the signal
Method in brief: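 HUVEC, 24 h chemical exposure; P-selectin read by ELISA. Bidirectional curve fit vs DMSO baseline; gain or loss of signal scored.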

[15] = BSK_4H_SRB: Viability Assessment in the BioMAP Diversity Plus: 4H Assay (AID 2283027); settings: primary human endothelial cells (HUVEC);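 further: cells exposed to compound for 24 h before staining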;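 on AC50: curves fitted both ways versus DMSO so AC50 may be loss or gain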
Method in brief: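 HUVEC, 24 h post-dose; 10% TCA fix, 0.1% SRB stain, A560 nm. Total protein = overt cytotoxicity, parallel to biomarker read. Bidirectional fit vs DMSO baseline.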

[16] = BSK_BE3C_SRB: Viability Assessment in the BioMAP Diversity Plus: BE3C Assay (AID 2283028); settings: primary human bronchial epithelial cells;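 further: measured 24 h after chemical dosing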;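 on AC50: fitted both ways so AC50 may mark signal gain or loss versus DMSO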
Method in brief: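 SRB total-protein staining (0.1%, after TCA fixation) of chemically dosed human bronchial epithelial primary cells at 24 h; DMSO serves as the negative control for bidirectional curve fitting.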

[17] = read-out: Thrombomodulin, THBD (gene 7056); assay: BSK_3C_Thrombomodulin: BioMAP Diversity Plus: 3C Assay for Thrombomodulin Biomarker Activity (AID 2283029); settings: primary human endothelial cells (HUVEC); actives raise or lower the signal
Method in brief: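 HUVEC, 3C conditions; compound 24 h; thrombomodulin by ELISA; bidirectional curve fit vs DMSO baseline; parallel SRB total-protein staining for cytotoxicity.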

[18] = read-out: Urokinase-type plasminogen activator receptor (uPAR), PLAUR (gene 5329); assay: BSK_4H_uPAR: BioMAP Diversity Plus: 4H Assay for Urokinase-type plasminogen activator receptor (uPAR) Biomarker Activity (AID 2283030); settings: primary human endothelial cells (HUVEC); actives raise or lower the signal
Method in brief: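 Endpoint derived via bidirectional curve fitting against DMSO baseline; readout was ELISA detection of uPAR on umbilical vein endothelial cells at 24 h post-treatment, with SRB-stained parallel cultures assessing cytotoxicity.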

[19] = read-out: Vascular endothelial growth factor receptor 2 (Homo sapiens) (UniProt P35968); assay: BSK_4H_VEGFRII: BioMAP Diversity Plus: 4H Assay for Vascular endothelial growth factor receptor 2 (VEGFR2) Biomarker Activity (AID 2283031); settings: primary human endothelial cells (HUVEC); actives raise or lower the signal;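 on AC50: cell-surface VEGFR2 protein level quantified by ELISA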
Method in brief: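 In this multiplexed HUVEC system, biomarker ELISA was performed after 24 h chemical exposure. Parallel SRB staining (TCA fixation, 560 nm) tracked cytotoxicity; DMSO served as baseline.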

[20] = BSK_3C_Vis: BioMAP Diversity Plus: 3C Assay for Morphology Visualization (AID 2283025); settings: primary human endothelial cells (HUVEC);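 further: light microscopy image of cell morphology used as background control; cells imaged 24 h after dosing; fitted both ways so gain or loss versus DMSO counts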
Method in brief: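 HUVEC, 3C system; light microscopy of morphology at 24 h post-dose. Bidirectional fit vs DMSO baseline. Secondary readout, background-control function.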

Measured: AC50

Sequence of Retinoic acid receptor RXR-alpha (Homo sapiens) (P19793 whole entry, looked up, the tested form may be a part): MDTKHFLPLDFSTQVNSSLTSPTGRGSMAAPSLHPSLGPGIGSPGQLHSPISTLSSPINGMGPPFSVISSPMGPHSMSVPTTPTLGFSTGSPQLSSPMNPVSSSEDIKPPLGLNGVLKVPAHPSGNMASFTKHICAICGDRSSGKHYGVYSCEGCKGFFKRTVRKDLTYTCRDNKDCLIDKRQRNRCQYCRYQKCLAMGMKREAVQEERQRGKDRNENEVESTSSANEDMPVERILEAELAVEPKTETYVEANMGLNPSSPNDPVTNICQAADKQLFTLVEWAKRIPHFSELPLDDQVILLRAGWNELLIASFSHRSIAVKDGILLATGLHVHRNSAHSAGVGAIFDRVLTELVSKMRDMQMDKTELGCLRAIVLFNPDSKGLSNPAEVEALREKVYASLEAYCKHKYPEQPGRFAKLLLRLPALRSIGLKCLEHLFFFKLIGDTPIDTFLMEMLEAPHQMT
Sequence of human Thyroid Receptor alpha (THRa1), THRA (gene 7067) (P10827 whole entry, looked up, the tested form may be a part): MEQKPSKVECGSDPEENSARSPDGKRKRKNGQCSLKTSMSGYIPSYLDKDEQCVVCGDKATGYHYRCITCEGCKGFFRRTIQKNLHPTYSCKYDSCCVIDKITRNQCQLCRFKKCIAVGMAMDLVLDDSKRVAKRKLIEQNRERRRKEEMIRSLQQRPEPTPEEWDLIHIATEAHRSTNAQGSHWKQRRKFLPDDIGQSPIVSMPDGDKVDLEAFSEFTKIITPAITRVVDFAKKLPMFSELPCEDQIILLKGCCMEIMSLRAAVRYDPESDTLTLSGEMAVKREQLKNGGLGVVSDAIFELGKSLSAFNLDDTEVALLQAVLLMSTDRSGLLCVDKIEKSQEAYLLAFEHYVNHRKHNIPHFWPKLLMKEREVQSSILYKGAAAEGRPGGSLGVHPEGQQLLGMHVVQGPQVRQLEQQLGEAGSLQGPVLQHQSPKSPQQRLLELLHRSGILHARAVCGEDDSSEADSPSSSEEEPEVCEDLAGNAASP
Sequence of E-selectin (Homo sapiens) (P16581 whole entry, looked up): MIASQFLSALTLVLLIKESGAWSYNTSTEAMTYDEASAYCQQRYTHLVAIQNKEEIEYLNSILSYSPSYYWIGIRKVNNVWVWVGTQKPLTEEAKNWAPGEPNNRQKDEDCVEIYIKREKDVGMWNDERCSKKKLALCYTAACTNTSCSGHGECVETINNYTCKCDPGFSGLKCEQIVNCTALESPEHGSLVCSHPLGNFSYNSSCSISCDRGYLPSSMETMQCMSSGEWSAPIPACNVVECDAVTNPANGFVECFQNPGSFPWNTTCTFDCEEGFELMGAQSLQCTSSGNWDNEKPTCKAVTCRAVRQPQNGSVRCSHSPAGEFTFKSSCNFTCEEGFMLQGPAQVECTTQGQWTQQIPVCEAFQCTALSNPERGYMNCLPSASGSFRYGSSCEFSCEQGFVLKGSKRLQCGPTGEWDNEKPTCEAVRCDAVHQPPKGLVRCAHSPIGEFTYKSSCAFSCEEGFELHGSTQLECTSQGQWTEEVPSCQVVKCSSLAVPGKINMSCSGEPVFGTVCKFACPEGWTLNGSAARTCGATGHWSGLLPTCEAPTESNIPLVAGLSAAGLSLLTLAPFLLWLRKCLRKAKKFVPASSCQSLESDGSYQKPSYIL
Sequence of human Retinoid X Receptor beta (RXRb), RXRB (gene 6257) (P28702 whole entry, looked up, the tested form may be a part): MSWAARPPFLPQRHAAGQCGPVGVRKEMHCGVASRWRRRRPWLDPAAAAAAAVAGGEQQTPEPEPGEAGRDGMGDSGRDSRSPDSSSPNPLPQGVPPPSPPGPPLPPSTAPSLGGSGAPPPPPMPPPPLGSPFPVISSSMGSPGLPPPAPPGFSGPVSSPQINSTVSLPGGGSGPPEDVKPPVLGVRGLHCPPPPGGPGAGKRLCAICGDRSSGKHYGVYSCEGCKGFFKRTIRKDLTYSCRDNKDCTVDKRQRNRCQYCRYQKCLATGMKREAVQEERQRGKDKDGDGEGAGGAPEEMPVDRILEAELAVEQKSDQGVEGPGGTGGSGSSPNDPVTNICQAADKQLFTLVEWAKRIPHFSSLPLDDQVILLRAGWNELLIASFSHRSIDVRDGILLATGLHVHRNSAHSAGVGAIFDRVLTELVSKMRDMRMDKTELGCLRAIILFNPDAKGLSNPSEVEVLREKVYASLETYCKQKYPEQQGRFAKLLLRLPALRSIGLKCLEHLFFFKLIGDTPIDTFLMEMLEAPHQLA
Sequence of human Vitamin D Receptor (VDR), VDR (gene 7421) (P11473 whole entry, looked up): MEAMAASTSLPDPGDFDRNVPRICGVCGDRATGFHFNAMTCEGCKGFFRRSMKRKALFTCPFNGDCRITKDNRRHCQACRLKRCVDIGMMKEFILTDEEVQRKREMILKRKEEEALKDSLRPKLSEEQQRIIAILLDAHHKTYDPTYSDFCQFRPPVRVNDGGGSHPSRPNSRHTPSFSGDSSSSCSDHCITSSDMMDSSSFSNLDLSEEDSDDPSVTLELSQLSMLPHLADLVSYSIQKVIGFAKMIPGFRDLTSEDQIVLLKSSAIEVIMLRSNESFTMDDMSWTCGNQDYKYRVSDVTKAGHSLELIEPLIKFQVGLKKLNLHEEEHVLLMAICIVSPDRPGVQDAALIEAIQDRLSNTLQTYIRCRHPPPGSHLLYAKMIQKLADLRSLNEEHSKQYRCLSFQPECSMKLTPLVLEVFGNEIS

O=C(CC(=O)C(F)(F)C(F)(F)C(F)(F)F)c1cccs1
inactive: [1] | [2] | [3] | [11] | [17] | [19]
active: [4] 51.4 µM and 52.5 µM | [5] 29.5 µM and 28.9 µM | [6] 40 µM and 41.2 µM | [7] 23.5 µM and 29.1 µM | [8] 24.1 µM and 24.6 µM | [9] 15.8 µM and 17.3 µM | [10] 51.9 µM and 52.2 µM | [12] 24.1 µM and 43.7 µM | [13] 43.6 µM and 45.2 µM | [14] 19.1 µM and 20.2 µM | [15] 34.4 µM and 44.3 µM | [16] 30 µM and 37.9 µM | [18] 49.1 µM and 54.8 µM | [19] 8.16 µM

CCCCCCCCCCCCCC[n+]1ccccc1
inactive: [1] | [2] | [3] | [11]

CCCCCCCCC1CCC(=O)O1 (configuration not stated)
inactive: [1] | [2] | [3] | [11]

CCCCCc1ccc(O)cc1
active: [2] 33.4 µM | [4] 13.5 µM | [5] 23.8 µM | [6] 20 µM | [7] 9.34 µM | [8] 11.6 µM | [9] 11.3 µM | [10] 34.6 µM | [12] 14.5 µM | [13] 30.2 µM | [20] 12.1 µM | [14] 13.3 µM | [15] 15.8 µM | [16] 26 µM | [17] 11.7 µM | [18] 20 µM
inactive: [1] | [3] | [19]

O=S(=O)(O)c1ccc2cc(O)ccc2c1
inactive: [1] | [2] | [3] | [11]

Cc1ccc2ccc3ccc(C)cc3c2c1
inactive: [1] | [11]
active: [2] 12.9 µM

CCOC=C(C(=O)OCC)C(=O)OCC
inactive: [1] | [2] | [11]

C=CC(=O)OCC(CO)(COCC(COC(=O)C=C)(COC(=O)C=C)COC(=O)C=C)COC(=O)C=C
inactive: [1] | [2] | [11]

CCC(C)c1nccnc1OC (configuration not stated)
inactive: [1] | [2] | [11]

O=C(O)CCC(F)(F)C(F)(F)C(F)(F)C(F)(F)C(F)(F)F
not listed: [3] | [20]
inactive: all other assays above

CCN(CCC#N)c1ccccc1
inactive: [1] | [2] | [11]

O=C1OC2(c3ccccc31)c1cc(I)c(O)c(I)c1Oc1c2cc(I)c(O)c1I
inactive: [1] | [3] | [9] | [10] | [11] | [15]
active: [4] 5.74 µM | [5] 4.58 µM | [6] 6.03 µM | [7] 4.8 µM | [8] 6.51 µM | [12] 12 µM | [13] 3.22 µM | [20] 22.5 µM | [14] 12 µM | [17] 7.01 µM | [18] 8.51 µM | [19] 3.36 µM
